Only a selection was taken, and hits are over-represented in it overall.
ST2 inh – inhibitors of human ST2 (IL1RL1) binding to IL-33, primary screen, biochemical, AlphaLISA; actives 2.3% (n = 78,000); inhibition, % for hits at 17 µM; Interleukin-1 receptor-like 1 (Homo sapiens), Q01638; AlphaLISA ST2-Fc/biotin-IL-33 interaction, 1 h; in the data active means inhibition above about 30%
Target sequence (Q01638 whole entry, looked up): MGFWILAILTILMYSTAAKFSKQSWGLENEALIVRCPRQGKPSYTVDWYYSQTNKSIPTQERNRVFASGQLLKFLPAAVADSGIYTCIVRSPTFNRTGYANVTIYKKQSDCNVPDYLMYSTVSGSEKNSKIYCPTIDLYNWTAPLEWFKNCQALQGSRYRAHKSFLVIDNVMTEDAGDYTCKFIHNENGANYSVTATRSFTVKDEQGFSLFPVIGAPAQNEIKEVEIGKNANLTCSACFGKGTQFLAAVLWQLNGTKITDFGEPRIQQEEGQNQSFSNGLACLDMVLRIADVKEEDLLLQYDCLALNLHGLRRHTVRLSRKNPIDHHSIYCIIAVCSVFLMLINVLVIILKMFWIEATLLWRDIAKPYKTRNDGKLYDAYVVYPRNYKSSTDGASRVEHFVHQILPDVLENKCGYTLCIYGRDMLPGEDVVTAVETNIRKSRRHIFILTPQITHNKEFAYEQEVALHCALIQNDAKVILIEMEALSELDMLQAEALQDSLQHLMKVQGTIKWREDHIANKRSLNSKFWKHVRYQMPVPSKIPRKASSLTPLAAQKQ
* marks the source's active call; other numbers are inactive results; i = inactive; ! = not confirmed by another sample.

SMILES | ST2 inh
Cc1ccc(S(=O)(=O)Nc2ccc(NC(=O)c3ccc(F)cc3)cc2)cc1 | i
O=C(O)c1cccc(NC2=CC(=NS(=O)(=O)c3ccc(F)cc3)c3ccccc3C2=O)c1 | 45%*
CC(c1nnc(SCC(=O)O)n1-c1ccccc1)n1ccnc1 (stereo not drawn) | 31%*
O=S(=O)(NC(c1ccccc1)c1ccccc1)c1cccc2cccnc12 | i
CC1CCN(C(=O)CSc2nnc(Cc3cc(=O)[nH]c(=O)[nH]3)n2-c2ccccc2)CC1 | i
Cc1cnc(SCC2CCCO2)nc1C1CCCN(C(=O)CSc2ccccc2)C1 (stereo not drawn) | i
O=C(NCc1ccco1)c1ccc2c(c1)N(Cc1ccccc1F)C(=O)CS2 | i
c1ccc(-c2ncn(CCc3nc4c(s3)CCC4)c2C2CCOC2)cc1 (stereo not drawn) | i
O=C(CC1(c2ccccc2)CC(=O)N(Cc2ccc3c(c2)OCO3)C1=O)N1CCc2ccccc2C1 (stereo not drawn) | i
Cc1ccc(S(=O)(=O)N2C/C(=C\c3ccccc3)c3c2cc([N+](=O)[O-])cc3[N+](=O)[O-])cc1 | 35%*
Cc1oc2cc(OCC(=O)O)ccc2c(=O)c1-c1ccc2c(c1)OCCO2 | i
O=[N+]([O-])c1cccc(C=Nc2ccc(S(=O)(=O)Nc3ccccn3)cc2)c1 | i
O=C1C2=C(Nc3[nH]n(-c4ccccc4)c(=O)c3C2c2ccc([N+](=O)[O-])cc2)c2ccccc21 (stereo not drawn) | 47%*
Oc1oc(-c2ccc(Br)cc2)nc1C=Nc1ccc(Br)cn1 | i
O=C(Nc1ccccc1O)c1cc2ccccc2oc1=O | 34%*
Cc1nc2c(c(=O)n1C)CCN(C(=O)C1CCOC(C)(C)C1)CC2 (stereo not drawn) | 31%*
CCC(=O)N1CCc2cc(Br)cc(S(=O)(=O)NCCN3CCOCC3)c21 | i
O=c1nc(-c2ccccc2)c2ccccc2[nH]1 | i
CN1CCC(N2C[C@H](O)C[C@H]2c2nc(Cc3ccc(F)cc3Cl)no2)CC1 | 31%*
CC1=NN(c2ccc(Cl)c(Cl)c2)C(=O)/C1=C/c1cccs1 | 54%*
CC(C)(C)c1nc(CN2CCCC(N3CCCC3=O)C2)no1 (stereo not drawn) | i
CC(=O)N1CCC(N2CC[C@H](c3nnc(-c4ccc(Cl)cc4)o3)C2)CC1 | i
COc1cc2c(cc1OC)C(C(=O)NCc1cccs1)C1c3ccccc3CCN1C2=O (stereo not drawn) | i
COc1ccc(C(=O)Nc2ccccc2F)cc1 | i
Cc1sc2ncn(CC(=O)NC3CCCCC3)c(=O)c2c1C | i
SMILES | ST2 inh
Cc1ccc2[nH]c3c(c2c1)CCC1C3=NNC1c1ccco1 (stereo not drawn) | 37%*
CC(C)c1nnc2sc(C3CCCN(C4CCCC4)C3)nn12 (stereo not drawn) | i
COC(=O)[C@@H]1Cc2ncn(Cc3ccc(Cl)cc3)c2CN1C(=O)COc1ccccc1 | i
C=CCNC(=O)N1CC[C@H]2CC(=O)N(Cc3cccnc3)CC[C@H]2C1 | i
CC(C)(C)c1cc(CC2(NCc3ccc(CO)o3)COC2)no1 | i
COc1ccc(C(=O)CC2(O)C(=O)Nc3ccc(Br)cc32)c(OC)c1 (stereo not drawn) | i
O=c1c2oc3ccc(Cl)cc3c2nc2n1CCS2 | i
Cc1ccc(N2CC(C(=O)NCCCN3CCOCC3)CC2=O)cc1Cl (stereo not drawn) | i
CC(C)N(Cc1ccccc1)C(=O)c1ccco1 | i
Cc1ccccc1OCC(=O)O | i
Cc1cccc(N2C(=O)CC(N3CCN(c4ccc(F)cc4)CC3)C2=O)c1 (stereo not drawn) | i
O=C(CCN1C(=O)c2cccc([N+](=O)[O-])c2C1=O)Nc1ccc(F)cc1 | i
CN(C)c1ccc(/C=C2/SC(=Nc3ccccc3Cl)NC2=O)cc1 | 39%*
COc1nccnc1N1CCC(O)(CO)CC1 | i
O=C1NCCc2c1[nH]c1ccc([N+](=O)[O-])cc21 | 30%*
Cc1cc([N+](=O)[O-])ccc1NC(NC(=O)c1cccs1)C(=O)c1ccccc1 (stereo not drawn) | 35%*
COc1cc(NC(=S)N[C@H]2CO[C@H]3[C@@H]2OC[C@H]3OC(=O)Nc2ccc(C(C)=O)cc2)cc(OC)c1 | i
O=c1[nH]nc(Cc2ccccc2)c2ccccc12 | i
O=C(NCCCN1CCCC1)c1cccn1-c1nnc(N2CCCCC2)s1 | i
Cc1nc2ccc(NC(=O)N3CCN(c4ccccc4)CC3)cc2nc1C | i
c1ccc2c(c1)Oc1ccccc1C2n1nnc2ccccc21 | i
CCc1ccc(C(=O)CC2(O)C(=O)Nc3ccccc32)cc1 (stereo not drawn) | i
CCc1nc(SCC(=O)N[C@@H]2C[C@H]2c2ccccc2)n[nH]1 | i
CCN(CC)C(=O)[C@@H](C)C1CC[C@@]2(C)CC[C@H](NC(=O)c3ccncc3)[C@@H](C)[C@@H]2[C@H]1O (stereo partly drawn) | 49%*
CN=c1scc(-c2ccc(Cl)cc2)n1C | i
SMILES | ST2 inh
Cc1nc(S(=O)(=O)c2ccccc2)c(N(C)C)o1 | i
CC1CCCN(C(=O)C(C)Oc2ccccc2)C1 (stereo not drawn) | i
O=C1c2ccc([N+](=O)[O-])cc2C(=O)N1c1c[nH]c(=O)[nH]c1=O | i
CC(=O)Nc1ccc(CN2CCN(Cc3cccc(C)n3)C(CCO)C2)cc1 (stereo not drawn) | i
NCC(=O)Nc1ccccc1/C=C/c1ccccc1 | i
Cc1nc(C(=O)Nc2ccc3c(c2)OCO3)cc2c1[nH]c1ccccc12 | 30%*
COc1ccc(C2C(C#N)=C(N)Oc3n[nH]c(-c4ccc5ccccc5c4)c32)cc1OC (stereo not drawn) | i
O=C(/C=C/c1ccccc1)Nc1cc2ccccc2oc1=O | i
Cc1c(N=Cc2cc([N+](=O)[O-])c(Cl)cc2Cl)c(=O)n(-c2ccccc2)n1C | i
CC1CN(CC(=O)NCc2ccc3c(c2)OCO3)Cc2cc(Cl)ccc2O1 (stereo not drawn) | i
COCCCNC(=O)C1c2cc(OC)c(OC)cc2C(=O)N(C)C1c1cccs1 (stereo not drawn) | i
O=c1c(CN2CCN(c3ccccn3)CC2)coc2ccccc12 | i
O=c1c2cccc3c2c(nn1CCN1CCCCC1)-c1ccccc1-3 | i
O=C1N(CCc2ccccc2)C[C@@H]2C[C@@H](c3cnc(-c4ccccc4)s3)N3CCC[C@@]123 | i
Cc1ccc2[nH]c3c(c2c1)CN(C(=O)C1CCCN(CC(N)=O)C1)CC3 (stereo not drawn) | i
O=C(Nc1ccc(F)cc1F)c1cc2ccccc2oc1=O | i
CN(Cc1ccccc1)C(=O)c1cc(-c2ccc(Cl)c(Cl)c2)on1 | i
CSc1ccccc1NC(=O)C(C)(C)Oc1ccc(Cl)cc1 | i
CCN1C(=O)CC(c2ccccc2)Sc2ccccc21 (stereo not drawn) | i
CCOC(=O)CSc1nc(CC)c(C)cc1C#N | i
CC(=O)Nc1ccc(S(=O)(=O)N[C@H]2C[C@@H](c3nc(-c4ccc5c(c4)OCO5)no3)N(C)C2)cc1 | i
COc1ccccc1Cc1nc(-c2ccc([N+](=O)[O-])cc2)no1 | 30%*
CC(=O)Nc1ccc(NC(=O)C2CC(=O)N(C3CCCCC3)C2)cc1 (stereo not drawn) | i
COc1ccc(C=Nc2ccc3oc(-c4ccncc4)nc3c2)cc1Cl | 33%*
Cc1ccc(Cl)cc1NC1=NC2CS(=O)(=O)CC2S1 (stereo not drawn) | i
COc1ccc(-c2noc(CN(C)Cc3n[nH]c4c3CCCCC4)n2)c(OC)c1OC | i
Cc1ccc(/C=C2\C(=O)Nc3ccc(Br)cc32)o1 | 30%*
CCOCCCN(C1CCN(C(C)=O)CC1)S(=O)(=O)c1cc2c(cc1Cl)NC(=O)CO2 | i

Compound activity from PubChem BioAssay.
